# Hits are enriched below; roughly 19% of the tested compounds scored in any of these assays.
# DT40 TDP1 CPT: growth inhibition of DT40 Tdp1-/-;hTDP1 cells with camptothecin (screen for TDP1 inhibitors); Potency, µM (top dose mostly 46.2 µM), inactives show at the top dose activity change, negative = growth inhibition, most hits filed as inhibitors; chicken DT40 Tdp1-/-;hTDP1 cells + 20 nM CPT, ATP luminescence, 48 h; hit rate 12% among 420,000; note: potency is the fitted concentration of half-maximal effect; nearly all actives have a fitted effect of over 55% in size
#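 Cell growth measured by CellTiter-Glo luminescence after a minimum 48 h, 37 C compound exposure with 20 nM CPT in Tdp1-knockout DT40 cells stably expressing hTDP1, seeded 400/well; qHTS titration format.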
# TDP1 cell noCPT: qHTS for Inhibitors of human tyrosyl-DNA phosphodiesterase 1 (TDP1): qHTS in cells in absence of CPT; DT40 Tdp1-/- hTDP1 cells, no CPT, ATP luminescence, 48 h; Potency, µM (highest dose often 46.2 µM), for inactives: at the highest dose activity change, negative = growth inhibition, actives largely listed as inhibitors; hit rate 15% among 420,000; note: potency is the fitted concentration of half-maximal effect; nearly all actives have a fitted effect of over 55% in size
#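 Camptothecin absent (DMSO only). Human TDP1-complemented DT40 knockout cells, 400 cells/well, 37 °C for minimum 48 hr; ATP measured via CellTiter-Glo, 30 min dark incubation, luminescence.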
# HT1080-NT tox: kills 2HG-producing HT-1080-NT fibrosarcoma cells | HT-1080-NT fibrosarcoma viability, CellTiter-Glo ATP luminescence, 48 h | Potency, µM (top dose mostly 46.1 µM), for the others: at the highest dose activity, negative = less viability, actives largely listed as cytotoxic | hit rate 1.6% among 360,000;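 note: NT is the 2HG producing partner of a matched IDH1 knockdown line; potency is the fitted concentration of half-maximal effect; 0% = DMSO-treated cells and -100% = media-only wells without cells; nearly all actives have a fitted effect of over 55% in size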
#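 Luminescent CellTiter-Glo readout after 48 hours of compound exposure at 37 degrees C defined viability of HT-1080-NT cells. Activity was normalized to DMSO wells and cell-free media wells; concentration-response curves were fitted and assigned curve classes.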
# HT1080 IDH1KD tx: toxicity to HT-1080 IDH1 knockdown cells (counter line) | Potency, µM (highest dose often 46.1 µM), for inactives: top-dose activity, negative = toxicity, usual class: cytotoxic | HT-1080 IDH1 knockdown viability, ATP luminescence, 48 h | hit rate 2% among 360,000;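 note: potency is the fitted concentration of half-maximal effect; 0% = DMSO wells and -100% = cell-free medium wells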
#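 Luminescent ATP read-out (CellTiter-Glo, 10 min at room temperature) after 48 h compound exposure at 37 °C gave viability of IDH1-knockdown HT-1080 cells. Activity was normalised to DMSO and cell-free wells, then fitted as concentration-response curves.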
# IL-1B inflam inh: blocks inflammasome-driven IL-1 beta release; hit rate 4.7% among 360,000; THP-1 LPS/ATP IL-1B secretion, AlphaLISA, 16 h; stronger effect = lower value; activity change, % at 57.5 µM; AID 743279; in the data active = activity change below about -50%; inconclusive = mostly about -30% to -49%
#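 Secreted IL-1B measured by AlphaLISA bead assay after 16 h compound exposure of THP-1 cells; compounds (final up to 57.5 uM) added 1 h before LPS (250 ng/mL) and ATP (1.25 mM) stimulation; lower signal means less secretion.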
# Numbers without * were called inactive; ? = inconclusive; . = not tested or not shown; [ ] = remark or other dose. Unless noted, calls come from the whole dose curve; as a rule, active = well fitted curve in the direction sought with a large enough effect; inconclusive = small, poorly fitted or top-dose-only effect, or another doubt; inactive = no such curve, though single readings can be large; an effect the other way counts as inactive or inconclusive. Unless noted, % is set by controls: 0 for no effect and ±100 for the full control effect.
SMILES,DT40 TDP1 CPT,TDP1 cell noCPT,HT1080-NT tox,HT1080 IDH1KD tx,IL-1B inflam inh
COc1cc(CNc2ncnc3c2ncn3[C@H]2CN(Cc3cccc(C(F)(F)F)c3)C[C@@H](COC(C)=O)O2)cc(OC)c1OC,?,?,-16.0%,-27.9%,0.0
CN(C)C(=S)N=Nc1[nH]c2ccccc2c1O,0.581µM*,0.517µM*,-26.2%,-14.2%,47.9
CC1=CC(C)(C)NC(=S)N1c1ccc([N+](=O)[O-])cc1,29.1µM*,20.6µM*,-27.4%,?,-2.1
Cn1c(CN2CCN(S(C)(=O)=O)CC2)nc2cc([N+](=O)[O-])ccc21,-23.7%,-24.3%,1.6%,-0.2%,-15.6
Cc1c(C(=O)OCC(=O)Nc2c(C)n(C)n(-c3ccccc3)c2=O)oc2ccccc12,-5.2%,1.2%,19.1%,21.8%,10.1
Cc1c(/C=N/NC(=O)C2(O)c3ccccc3-c3ccccc32)cnn1C,-19.8%,-15.4%,2.4%,16.8%,0.0
O=C(O)c1ccccc1C(=O)NCCc1ccc(Cl)cc1,-19.5%,-16.9%,6.7%,10.9%,0.5
CCOC(=O)COc1ccc(S(=O)(=O)Nc2ccc(C)cc2)cc1,-2.7%,-14.9%,?,?,-7.6
CC(=O)N[C@@H](C)C(=O)OC(C)C(=O)Nc1cccc([N+](=O)[O-])c1 (stereo not given in full),0.0%,-4.4%,2.6%,-2.9%,37.8
COc1ccc(-c2cn3c(n2)sc2cc(C(=O)NCC(C)c4ccccc4)ccc23)cc1 (stereo not given),?,5.8µM*,.,.,.
NC(=O)c1ccsc1NC(=O)COC(=O)c1cccnc1Cl,13.4%,-10.5%,9.0%,16.0%,1.9
NC[C@@H]1O[C@H](C23CC4CC(CC(C4)C2)C3)Cc2c1ccc(O)c2O,23.1µM*,23.1µM*,?,?,-24.6
Cc1ccc(C2(c3noc(CN(C)Cc4cnn(C)c4)n3)CCCC2)cc1,20.6µM*,?,3.0%,-6.9%,-22.2
Cc1ccc(/C=N/c2sc3c(c2C(N)=O)CCCC3)o1,0.8%,2.3%,2.3%,3.3%,?
Cc1cc(OCC(=O)Nc2cc(-c3nc4ccccc4[nH]3)ccc2C)ccc1Cl,14.6µM*,7.31µM*,.,.,.
CC(CCc1ccccc1)NC(=O)CN(C)Cc1ccc(F)cc1 (stereo not given),-6.8%,?,-4.4%,-6.2%,-12.0
CCn1cc(C(=O)NCCc2ccccc2)c(=O)c2cc(S(=O)(=O)N(C)C3CCCCC3)ccc21,5.4%,-3.8%,.,.,.
COc1cc2c(cc1OC)-c1nnc(-c3ccco3)n1C1(CCCC1)C2,?,18.4µM*,-1.2%,-7.2%,-21.9
O=C(CCSc1nc(-c2ccco2)cc(C(F)(F)F)n1)NCc1cccs1,16.4µM*,?,-17.5%,-1.2%,-9.1
OC(c1ccccc1)(c1nc(-c2cccc3cccnc23)cs1)C(F)(F)F (stereo not given),23.1µM*,?,?,?,-11.4
Cc1cc2[nH]c(=O)c(=O)[nH]c2cc1S(=O)(=O)Nc1cccc(C(F)(F)F)c1,0.7%,-0.6%,.,.,.
Cc1ccc(C)c(N2CCN(C(=O)CC3Sc4ccccc4NC3=O)CC2)c1 (stereo not given),18.4µM*,16.4µM*,?,?,-27.8
NNc1nc(N)c2c(n1)-c1ccccc1CC21CCCC1,10.3µM*,16.4µM*,-15.2%,-21.3%,-8.6
CCOc1cc(C(=O)Nc2ccc(S(=O)(=O)NC3=NCCCCC3)cc2)cc(OCC)c1OCC,?,?,-0.9%,-9.7%,-3.6
Cc1cccc(S(=O)(=O)c2cn(Cc3ccccc3)c3cc(N4CCC(C)CC4)c(F)cc3c2=O)c1,5.8µM*,8.2µM*,.,.,.
SMILES,DT40 TDP1 CPT,TDP1 cell noCPT,HT1080-NT tox,HT1080 IDH1KD tx,IL-1B inflam inh
C/C(=C/c1ccccc1)C(=O)N1CCN(c2ccccc2F)CC1,-10.1%,-9.7%,0.7%,-21.1%,25.5
CCOC(=O)[C@]12CCC=C1N(Cc1ccco1)C(=O)[C@H](CC(=O)NCC1CCCCC1)C2,?,?,0.2%,4.9%,-1.1
COc1cccc(C#Cc2c(CO)[nH]c3ccccc23)c1,18.4µM*,?,0.0%,14.0%,18.5
CCn1cc(C2CC(=O)NC2=O)c2ccccc21 (stereo not given),-5.1%,1.0%,1.7%,-1.0%,12.2
Cc1ccccc1OCCCn1c(=O)sc2ccccc21,14.3%,-20.8%,11.9%,0.9%,6.2
FC(F)(F)c1ccccc1N/N=C/c1cccnc1,-17.2%,?,4.4%,-5.2%,?
Cc1ccc(NS(=O)(=O)c2cc(NC(=O)c3ccc4c(c3)NC(=O)CS4)ccc2Cl)c(C)c1,?,25.9µM*,?,?,?
CCc1ccc(CNC(=O)C2COc3ccc(OC)cc3C2)cc1 (stereo not given),-19.0%,-21.3%,.,.,.
O=C(Cn1c(=O)c(C(F)(F)F)nc2ccccc21)Nc1cccc(Br)c1,-3.8%,-13.2%,.,.,.
Cc1c(Cl)cccc1-n1nc(C)c2c(C)cc(=O)n(CC(=O)N3CCCc4ccccc43)c21,14.6µM*,4.61µM*,.,.,.
CCOC(=O)[C@H]1[C@H]2COc3ccc(Br)cc3[C@@H]2N2C(=O)CN(Cc3ccccc3)C(=O)[C@@]12C,?,25.9µM*,0.0%,4.8%,-25.7
Nc1ncnc2c1nc(Br)n2C1OC(CO)C(O)C1O (stereo not given),?,2.31µM*,.,.,.
C=C(C1=CCN(S(=O)C(C)(C)C)[C@H]1CCO)c1ccccc1 (stereo not given in full),13µM*,?,-5.4%,-3.8%,20.5
COCCNC(=O)c1ccc2c(c1)ncn2-c1cccc(C)c1,16.4µM*,?,?,?,-11.4
Cc1c(-c2ccc(Cl)cc2)c(=O)oc2c(CN3CCN(C)CC3)c(O)ccc12,?,23.1µM*,.,.,.
CCC(C)[C@H]1CNCCN1CCc1cc(C(F)(F)F)cc(C(F)(F)F)c1 (stereo not given in full),?,18.4µM*,-11.9%,-8.4%,-66.1*
COc1ccc(CN(C)C(=O)c2ccc(NS(=O)(=O)c3ccccc3)cc2)c(OC)c1,?,?,-24.5%,-1.1%,-22.4
CCOc1ccc2c(c1)-c1c(ssc1=S)C(C)(C)N2,?,18.4µM*,?,?,-17.1
Cc1ccccc1OCC(O)Cn1c(SC(C)C)nc2c1c(=O)[nH]c(=O)n2C (stereo not given),?,?,-0.9%,-1.2%,17.1
CC(C)(C)c1ccc(NC(=O)Nc2ccc(F)cc2)cc1,5.17µM*,6.51µM*,-12.0%,-19.9%,?
